# Screens as filed in PubChem.
# Shiga toxin inh – inhibitors of Shiga toxin in Vero cells. inhibition, % at 38.7 µM. 290,000 compounds, 9.2% hits. AID 2315. Vero cells, Shiga toxin protein synthesis inhibition reporter; in the data active = inhibition mostly above about 28%, no sharp cut-off; inactive = mostly below about 43%; also: 0% is about no effect
# AmpC detergent – AmpC beta-lactamase inhibition with detergent present; P00811; AmpC hydrolysis of nitrocefin, absorbance 480 nm, 0.01% Triton; Potency, µM (titrated, usually from 114 µM), without a hit: top-dose activity change, negative = inhibition, actives largely listed as inhibitors; 370,000 compounds, 0.041% hits; AID 485294;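 also: potency is read from the fitted curve at half-maximal effect; 0% = no-compound wells and -100% = no-enzyme wells; nearly all actives have a fitted effect of over 25% in size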
# Target sequence (P00811 whole entry, looked up): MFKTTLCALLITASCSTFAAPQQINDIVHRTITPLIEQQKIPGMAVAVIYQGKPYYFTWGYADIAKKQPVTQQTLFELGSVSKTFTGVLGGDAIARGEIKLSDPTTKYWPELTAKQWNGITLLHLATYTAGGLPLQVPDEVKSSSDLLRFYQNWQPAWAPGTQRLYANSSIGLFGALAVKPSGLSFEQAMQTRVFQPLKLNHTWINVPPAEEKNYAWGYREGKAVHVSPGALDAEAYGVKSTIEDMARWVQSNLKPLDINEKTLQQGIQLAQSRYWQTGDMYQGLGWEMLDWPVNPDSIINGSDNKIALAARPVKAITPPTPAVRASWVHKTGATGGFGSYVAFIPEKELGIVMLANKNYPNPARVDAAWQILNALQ
#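 20 mM phosphate pH 7.0 + 0.01% (detergent screen) or 0.0001% Triton X-100; 5.3 nM AmpC reagent; cpd preinc 15 min RT; nitrocefin (800 uM stock) to start; A480 q20 s × 4 min; Activity was normalised to no-enzyme and no-compound control wells.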
# AmpC inh no detg – blocks E. coli AmpC beta-lactamase in detergent-free assay | AmpC nitrocefin hydrolysis, absorbance 480 nm, 0.0001% Triton | 330,000 compounds, 0.52% hits | AID 485341 | Potency, µM (series often up to 57.1 µM), for the others: top-dose activity change, negative = inhibition, hits mostly inhibitors | P00811;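 also: potency is read from the fitted curve at half-maximal effect; plate controls were no compound for no effect and no enzyme for full effect; nearly all actives have a fitted effect of over 20% in size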
#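 20 mM phosphate pH 7.0 + 0.01% (detergent screen) or 0.0001% Triton X-100; 5.3 nM AmpC reagent; cpd preinc 15 min RT; nitrocefin (800 uM stock) to start; A480 q20 s × 4 min; Activity was normalised to no-enzyme and no-compound control wells.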
# Cycloheximide cs – affects cycloheximide protein synthesis inhibition readout, counter-screen | cell reporter, cycloheximide protein synthesis inhibition counterscreen | max response, % | 300,000 compounds, 12% hits; in the data active = max response mostly above about 13%, no sharp cut-off; inactive = mostly below about 14%; also: read at 38.3 µM for the half of the compounds with a filed dose; 0% is about no effect
# NS1 inh – inhibitors of influenza NS1 protein function | 270,000 compounds, 0.4% hits | Potency, µM (top dose mostly 46.1 µM), for inactives: at the highest dose activity, positive = more growth | AID 2326; calls by dose curve; also: potency is read from the fitted curve at half-maximal effect; actives are rising curves; nearly all actives have a fitted effect of over 50% in size
#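 A cell-based growth assay was used: compounds that relieve NS1-induced slow growth of budding yeast raise OD600. Assay medium was yeast nitrogen base with ammonium sulphate and -URA supplement, pH 6.0, with 2% galactose.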
# * hit, by the source's call; ? = inconclusive; nt = not tested or not shown; [ ] = dose if it differs, or a comment. The entries come from a sample that favours hits as a whole. Unless noted, calls follow the shape of the dose curve; as a rule, active = well fitted curve in the direction sought with a large enough effect; inconclusive = small, poorly fitted or top-dose-only effect, or another doubt; inactive = no such curve, though single readings can be large; an effect the other way counts as inactive or inconclusive.
SMILES,Shiga toxin inh,AmpC detergent,AmpC inh no detg,Cycloheximide cs,NS1 inh
CCCOc1ccc(C(=O)Nc2ccc(CN3CCOCC3)cc2)cc1,13,-10%,4%,6,17%
COc1ccccc1N1CCN(C(=O)c2ccc(Nc3nc4ccccc4n4nnnc34)cc2)CC1,nt,-7%,nt,nt,nt
CCC(C)(C)NC(=O)/C=C/c1cnc2ccccc2n1,77*,0%,-39%,73*,-2%
Oc1ccc(Cl)cc1C(C#Cc1ccccc1)N1CCOCC1 (stereo unspecified),-2,3%,9%,10,29%
Cc1cccn2c(=O)cc(CSc3nnc(NC(=O)C(C)C)s3)nc12,nt,-10%,nt,nt,nt
CC(C)n1cnnc1SCC(=O)NNC(=O)COc1ccc(Cl)cc1,nt,-3%,?,nt,nt
Cc1cccc(-c2ncc(S(=O)(=O)C(C)(C)C)c(N)n2)c1,30,8%,-11%,11*,-1%
CC(=O)Nc1nnc(SCC(=O)c2ccc(F)cc2)s1,71,-2%,-17%,12,-3%
O=C(Cc1ccc(Br)cc1)N/N=C/c1ccc(-c2cccc(C(=O)O)c2)o1,102*,7%,-37%,31*,1%
O=C(Nc1ccc(Cl)cc1)c1cc2nc(-c3ccc4c(c3)OCO4)cc(C(F)(F)F)n2n1,nt,2%,nt,nt,nt
S=c1[nH]c(-c2ccccc2)cn1/N=C/c1cccs1,45*,-7%,-18%,32*,14%
COc1cc(/C=N/NC(=O)c2cccnc2)cc2c1OCO2,-7,-14%,-20%,2,2%
Cc1ccc2c(c1)C(=O)OC(C(=O)Nc1ccccc1C(=O)O)C2 (stereo unspecified),nt,3%,nt,nt,nt
NS(=O)(=O)c1ccc(CCNC(=O)C2CC(=O)N(Cc3ccccc3Cl)C2)cc1 (stereo unspecified),nt,-20%,-10%,nt,nt
CC(=O)Nc1nc(C)c(-c2csc(Nc3cccc(C(C)=O)c3)n2)s1,9,-13%,-35%,13,6%
CCCCn1c(=O)[nH]c(=O)c2c1nc(Cn1ncc(Cl)c(Cl)c1=O)n2CCC,-12,-16%,-11%,-3,14%
COc1ccc(-n2ccc(=O)c(C(=O)Nc3ccc(S(=O)(=O)Nc4nccs4)cc3)n2)cc1,-6,50µM*,-30%,-2,-10%
O=C(NC1=NCCS1)C1Cc2ccccc2CN1C(=O)c1ccccc1 (stereo unspecified),84*,?,4%,28*,?
Cc1ccc(NC(=O)c2ccco2)c(NC(=O)c2ccccc2C)c1,-4,3%,-7%,6,1%
CCCN(C(=O)C1CCN(S(=O)(=O)c2ccc(OC)c(OC)c2)CC1)C1CCS(=O)(=O)C1 (stereo unspecified),nt,-14%,4%,nt,nt
Cc1oc(-c2ccccc2F)nc1CSCC(=O)NCc1ccccc1,nt,11%,nt,nt,nt
Cc1cccc(Nc2nnc(-c3ccc(C)c(S(=O)(=O)NCC4CCCO4)c3)c3ccccc23)c1 (stereo unspecified),nt,9%,nt,nt,nt
COc1ccc(N=C2NC(=O)S/C2=C\c2ccc(N(C)C)cc2)cc1,60*,?,-56%,34*,-9%
CC(C)(C)OC(=O)N1CCN(C(=O)Nc2ccc3c(c2)OCCO3)CC1,26,-8%,-11%,24*,nt
CC(C)(C)c1ccc(C(=O)NCC(c2cccs2)S(=O)(=O)c2ccccc2)cc1 (stereo unspecified),nt,1%,nt,nt,nt
SMILES,Shiga toxin inh,AmpC detergent,AmpC inh no detg,Cycloheximide cs,NS1 inh
C/C(=N\OC(=O)c1ccc(C)cc1)c1c(C)nc2cc(C)ccn12,-5,?,-15%,-6,nt
O=S(=O)(c1ccc(F)cc1)N1CCN(c2nc(-c3cccs3)nc3cc(Cl)ccc23)CC1,4,nt,nt,-2,nt
O=C(Nc1nccs1)c1ccc(COc2ccc(F)cc2)o1,52,-17%,-26%,32*,-5%
Cc1ccc(-c2nc(NCc3cccnc3)c3ccccc3n2)cc1,-5,-13%,-23%,14*,-30%
CCCNC(=O)NCCC12CC3CC(CC(C3)C1)C2,65*,-3%,-22%,45*,nt
Cc1ccc(-c2nc(N/N=C/c3cccnc3)c3ccccc3n2)cc1,22,-1%,110%,20*,18%
COc1ccccc1C(=O)OCC(=O)c1cccc([N+](=O)[O-])c1,-9,?,-9%,28*,-3%
CSc1ncccc1C(=O)OCc1ccc(COC(=O)c2cccnc2SC)cc1,-5,1%,-28%,-6,6%
COc1ccccc1CNC(=O)Cc1ccccc1,35*,-12%,-9%,35*,9%
O=C(CN1C(=O)c2ccccc2S1(=O)=O)NCCSCc1ccccc1Cl,27,-8%,-32%,13*,3%
O=C(CCC(=O)c1ccc(F)cc1)Nc1ccccc1Cl,36*,-8%,-24%,17,-4%
Cc1nc(NC(=O)c2ccccc2)sc1-c1csc(NCc2ccco2)n1,38,?,-29%,16,?
O=C(Nc1cccc(Cl)c1)Nc1ccc(Br)cc1F,67*,?,-36%,19*,-38%
COc1ccc(OC)c(NCc2nnc(-c3ccccc3)o2)c1,-4,?,-9%,-1,30%
COc1cccc(CC(=O)Nc2ccc3nc(C)sc3c2)c1,11,-7%,-28%,30*,-28%
COc1ccc(C2=NOC(CNC(N)=S)C2)cc1 (stereo unspecified),57*,4%,-25%,36*,nt
O=C(NN1CCOCC1)c1ccccc1,-22,-1%,81%,6,-6%
O=C(Nc1cccc(S(=O)(=O)c2cccc(NC(=O)c3ccco3)c2)c1)c1ccco1,28*,-14%,-48%,20*,3%
O=C1[C@H](Oc2ccccc2)[C@@H](c2ccccc2)N1c1ccncc1,nt,nt,1%,nt,nt
Cc1cc2ncc(C(N)=O)cn2n1,20,2%,-6%,-4,4%
O=C(Nc1ccc(Oc2ccc(NC(=O)Nc3ccc([N+](=O)[O-])cc3)cc2)cc1)Nc1ccc([N+](=O)[O-])cc1,-2,4%,-39%,3,5%
O=C(COC(=O)c1ccc(Br)o1)Nc1nc2ccccc2s1,3,1%,-39%,1,-53%
COc1ccc(C2=NN(C(=O)c3cccs3)C(c3ccccc3O)C2)cc1 (stereo unspecified),87,-2%,-47%,26*,nt
CN(C)C(CNC(=O)C1CCN(C(=O)/C=C/c2ccccc2)CC1)c1ccccc1 (stereo unspecified),59*,-6%,3%,38*,2%
O=C(CSc1ccc(Cl)cc1)N1CCN(c2c(Cl)cccc2[N+](=O)[O-])CC1,46,6%,-32%,56*,-87%
SMILES,Shiga toxin inh,AmpC detergent,AmpC inh no detg,Cycloheximide cs,NS1 inh
COc1ccc(-c2nc(N)ncc2-c2ccccc2OC)c(O)c1,-7,0%,-16%,-6,7%
COc1ccccc1/C=N/n1nnnc1N,19,2%,-39%,2,-4%
Nc1nnc(-c2ccc(Cl)cc2Cl)s1,58*,0%,-7%,23*,-6%
O=C(COC(=O)c1ccc2c(c1)OCO2)Nc1ccccc1,41*,3%,-29%,13*,-5%
CNC(=O)COC(=O)c1cc2c(s1)CCCC2,47,9%,21%,24*,-1%
O=C(Nc1nc2ccccc2[nH]1)c1cccc(Cl)c1,91*,-8%,-56%,44*,6%
